Calls of active or inactive are those of the source. Unless noted, how the calls were made is not given here.
Assays:
[1] = compound effects on lung adenocarcinoma cell viability – A549, calcein-AM fluorescence, 48 h, basal, profiling panel (AID 1162); conditions: higher = more signal; further: test concentration not given here
[2] = compound effects on differentiated 3T3-L1 adipocyte viability – cell-based, 3T3-L1 adipocytes, calcein-AM fluorescence, 48 h, basal, profiling panel (AID 1163); conditions: 3T3-L1 adipocytes viability, higher = more signal; further: test concentration not given here
[3] = compound effects on hepatocellular carcinoma cell viability – HepG2, calcein-AM fluorescence, 48 h, basal, profiling panel (AID 1164); conditions: higher = more signal; further: test concentration not given here
[4] = compound effects on multiple myeloma cell viability – MM1S, calcein-AM fluorescence, 48 h, basal, profiling panel (AID 1165); conditions: higher = more signal; further: test concentration not given here
[5] = calcein-AM signal in unstimulated myeloma cells – cell-based, calcein-AM fluorescence, 48 h, PK04 Diversity Set, profiling panel (AID 1166); conditions: RPMI8226 myeloma viability, higher = more signal;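 further: cells grown under basal conditions without added stimulus; test concentration not given here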
[6] = JC-1 mitochondrial signal, unstimulated HepG2 cells – cell-based, JC-1 fluorescence, 24 h, 100 nL compound, profiling panel (AID 1167); conditions: HepG2 mitochondrial potential, higher = more signal; further: test concentration not given here
[7] = JC-1 mitochondrial signal, unstimulated adipocytes – cell-based, JC-1 fluorescence, 3T3-L1 adipocytes, 24 h, 100 nL compound, profiling panel (AID 1168); conditions: JC-1 mitochondrial fluorescence, higher = more signal, called active from +8 up or from −8 down; further: test concentration not given here
[8] = JC-1 mitochondrial signal, unstimulated myeloma cells – cell-based, JC-1 fluorescence, RPMI8226, 24 h, 100 nL compound, profiling panel (AID 1169); conditions: JC-1 mitochondrial potential fluorescence, higher = more signal; further: test concentration not given here
[9] = JC-1 mitochondrial signal, unstimulated MM1S myeloma – cell-based, JC-1 fluorescence, 24 h, 100 nL compound, profiling panel (AID 1170); conditions: MM1S mitochondrial potential, higher = more signal; further: test concentration not given here
[10] = resazurin metabolic signal in A549 cells – cell-based, resazurin fluorescence, 24 h, PK04 Diversity Set, profiling panel (AID 1171); conditions: A549 viability, higher = more signal, called active from +8 up or from −8 down; further: test concentration not given here
[11] = resazurin metabolic signal in HepG2 cells – cell-based, resazurin fluorescence, 24 h, PK04 Diversity Set, profiling panel (AID 1172); conditions: HepG2 viability, higher = more signal; further: test concentration not given here
[12] = budding yeast growth changes without added modifier – OD600, strain BY4716, 24 h, basal condition, primary screen (AID 1173); conditions: S. cerevisiae BY4716 growth, OD600, 24 h; higher = more signal, called active from +8 up or from −8 down
[13] = viability profiling in MM1S myeloma cells – cell-based, resazurin fluorescence, basal, 24 h, PK04 Diversity Set, profiling panel (AID 1174); conditions: higher = more signal, called active from +8 up or from −8 down; further: test concentration not given here
[14] = target: Dihydroorotate dehydrogenase (quinone), mitochondrial (Plasmodium falciparum (isolate 3D7)) (UniProt Q08210); assay: inhibition of P. falciparum DHODH – biochemical, C-terminal His tag, absorbance 600 nm, primary screen (AID 1175); conditions: PfDHODH enzyme, DCIP absorbance 600 nm; higher = more signal, called active from +8 up or from −8 down;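 further: recombinant parasite enzyme with a five histidine tag at its C terminus; test concentration not given here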
Sequence of Dihydroorotate dehydrogenase (quinone), mitochondrial (Plasmodium falciparum (isolate 3D7)) (Q08210 whole entry, looked up): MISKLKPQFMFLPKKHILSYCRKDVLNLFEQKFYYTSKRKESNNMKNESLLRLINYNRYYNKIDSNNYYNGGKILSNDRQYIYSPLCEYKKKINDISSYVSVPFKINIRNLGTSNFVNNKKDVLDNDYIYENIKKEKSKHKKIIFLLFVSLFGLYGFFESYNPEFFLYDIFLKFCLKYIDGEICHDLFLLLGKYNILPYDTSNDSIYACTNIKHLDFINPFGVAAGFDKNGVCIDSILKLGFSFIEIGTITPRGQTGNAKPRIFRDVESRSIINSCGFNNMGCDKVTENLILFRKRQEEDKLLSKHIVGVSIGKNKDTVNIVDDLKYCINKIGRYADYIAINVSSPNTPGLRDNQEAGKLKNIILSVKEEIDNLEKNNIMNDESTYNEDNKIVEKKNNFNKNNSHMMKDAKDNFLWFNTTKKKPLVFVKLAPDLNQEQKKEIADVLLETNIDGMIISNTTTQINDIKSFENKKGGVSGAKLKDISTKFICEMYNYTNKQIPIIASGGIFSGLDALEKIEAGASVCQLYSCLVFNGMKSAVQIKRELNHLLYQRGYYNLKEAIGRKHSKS

[15] = inhibition of PAO1 biofilm formation – strain PAO1, LB-PBS medium, absorbance 600 nm, primary screen (AID 1176); further: test concentration not given here; conditions: P. aeruginosa PAO1 growth/biofilm, A600, 12 h; higher = more signal
[16] = growth modulation of vineyard yeast isolate – strain RM11-1a, OD600, basal, 24 h, primary screen (AID 1177);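 further: cultures grown under basal conditions with no added stressor; test concentration not given here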; conditions: S. cerevisiae RM11-1a growth, OD600, 24 h; higher = more signal, called active from +8 up or from −8 down
[17] = growth of efflux-deficient E. coli DRC39 – strain DRC39, OD650, 24 h, E. coli filamentation inducers, primary screen (AID 1178);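 further: growth measured as culture turbidity by optical density at 650 nm; test concentration not given here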; conditions: E. coli DRC39 acrAB, higher = more signal, called active from +8 up or from −8 down
[18] = growth of efflux-deficient E. coli DRC39 – strain DRC39, OD650, 48 h, E. coli filamentation inducers, primary screen (AID 1179);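 further: screen aims at cell division blockers that make cells filament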; conditions: E. coli DRC39 delta-acrAB growth, higher = more signal, called active from +8 up or from −8 down
[19] = viability profiling in RPMI8226 myeloma cells – cell-based, resazurin fluorescence, basal, 24 h, PK04 Diversity Set, profiling panel (AID 1180); conditions: higher = more signal;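 further: RPMI8826 multiple myeloma cell line at 5000 cells per well; test concentration not given here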
[20] = target: E3 ubiquitin-protein ligase XIAP (Homo sapiens) (UniProt P98170); assay: small molecules binding XIAP protein – biophysical, small-molecule microarray, fluorescence 635 nm, primary screen (AID 1181); conditions: higher = more signal;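 further: score merges 667 nm emission and signal to noise over triplicate slides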
Sequence of E3 ubiquitin-protein ligase XIAP (Homo sapiens) (P98170 whole entry, looked up): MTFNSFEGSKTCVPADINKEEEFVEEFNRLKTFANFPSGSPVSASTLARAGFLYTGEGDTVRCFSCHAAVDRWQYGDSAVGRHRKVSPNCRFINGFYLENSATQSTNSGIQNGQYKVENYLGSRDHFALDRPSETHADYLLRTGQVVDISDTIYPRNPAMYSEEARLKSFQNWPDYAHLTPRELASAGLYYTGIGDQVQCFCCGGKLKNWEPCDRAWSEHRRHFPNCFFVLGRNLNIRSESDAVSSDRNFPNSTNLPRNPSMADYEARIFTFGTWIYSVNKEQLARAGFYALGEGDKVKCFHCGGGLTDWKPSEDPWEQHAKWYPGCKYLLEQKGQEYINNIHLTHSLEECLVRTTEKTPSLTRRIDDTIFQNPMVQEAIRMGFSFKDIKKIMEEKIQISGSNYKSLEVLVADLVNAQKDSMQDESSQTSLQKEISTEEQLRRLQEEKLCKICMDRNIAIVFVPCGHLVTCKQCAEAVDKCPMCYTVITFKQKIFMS

Compound | z-score [1] | z-score [2] | z-score [3] | z-score [4] | z-score [5] | z-score [6] | z-score [7] | z-score [8] | z-score [9] | z-score [10] | z-score [11] | z-score [12] | z-score [13] | composite z-score [14] | z-score [15] | z-score [16] | z-score [17] | z-score [18] | z-score [19] | composite z-score [20]
[N-]=[N+]=Nc1ccccc1C[C@]1(C(N)=O)COC(c2ccc(OCCCO)cc2)=N1 | -0.193 | 0.936 | 0.0027 | -0.286 | -0.334 | 0.253 | -0.298 (inactive) | -0.964 | -0.942 | 0.246 (inactive) | 0.978 | -0.0745 (inactive) | 0.157 (inactive) | -0.265 (inactive) | 0.398 (inactive) | -0.762 (inactive) | 0.578 (inactive) | -0.364 (inactive) | 0.177 | 0.396
COc1ccc(C(=O)Nc2ccc(CN3C(=O)[C@@]4(O[C@@H](CC(=O)N(CCO)Cc5ccccc5)[C@H]([Si](C)(C)c5ccc(OC)cc5)[C@H]4C)c4ccccc43)cc2)cc1 | -0.86 | 1.4 | -1.04 | -0.507 | -1.47 | 0.656 | 0.816 (inactive) | -0.931 | -0.493 | -0.861 (inactive) | 1.4 | 0.164 (inactive) | -0.952 (inactive) | -1.53 (inactive) | 0.814 (inactive) | 0.961 (inactive) | 0.7 (inactive) | 0.439 (inactive) | -1.29 | 0.101
C=CCC(OC(C)=O)[C@@H]1[C@@H](N(Cc2cccc3ccccc23)C(=O)c2ccc(C)cc2)c2cc(OCCCO)ccc2N1C(=O)Cc1ccc2ccccc2c1 (stereo not given in full) | 0.396 | 1.05 | 1.55 | 0.83 | 0.986 | 3.54 | 0.598 (inactive) | 0.152 | -0.984 | 0.433 (inactive) | 0.0546 | -1.34 (inactive) | 0.802 (inactive) | -2.08 (inactive) | 0.0642 (inactive) | -1.31 (inactive) | 0.72 (inactive) | 1.28 (inactive) | 0.608 | 0.0264
COCCOC(=O)N1C(=O)[C@@]2(c3cc(C#CCCO)ccc31)[C@H](c1ccc(O)cc1)N1[C@H](c3ccccc3)[C@H](c3ccccc3)OC(=O)[C@H]1[C@@H]2C(=O)NC[C@H](O)c1ccccc1 | 1.7 | 0.617 | 1.2 | 0.0034 | -0.409 | -0.424 | -1.55 (inactive) | -0.429 | -0.841 | 0.908 (inactive) | 1.63 | 0.597 (inactive) | 0.763 (inactive) | 0.612 (inactive) | 1.66 (inactive) | 1.06 (inactive) | 1.04 (inactive) | 1.67 (inactive) | 1.2 | 0.0256
COCCOC(=O)N1C(=O)[C@@]2(c3cc(C#CCC(C(=O)OC)C(=O)OC)ccc31)[C@H](C(=O)N1CCc3cc(OC)c(OC)cc3C1)[C@H]1C(=O)O[C@H](c3ccccc3)[C@H](c3ccccc3)N1[C@@H]2c1ccccc1OCCO | 0.184 | 0.964 | -0.717 | -2.22 | -0.619 | 0.543 | 1.14 (inactive) | -0.946 | -1.05 | 0.853 (inactive) | 1.11 | 1.48 (inactive) | 0.328 (inactive) | -1.23 (inactive) | 1.68 (inactive) | 1.3 (inactive) | 0.414 (inactive) | -0.186 (inactive) | 0.637 | -0.226
C=C(COC)C(=O)CC[C@H](OC(C)=O)c1ccccc1OCCO | 0.0878 | 2.22 | -0.699 | -3.39 | -1.97 | 1.61 | 0.862 (inactive) | -0.699 | -1.18 | -0.164 (inactive) | -0.812 | -0.86 (inactive) | -2.03 (inactive) | -1.56 (inactive) | -0.435 (inactive) | -0.0727 (inactive) | 0.732 (inactive) | 0.373 (inactive) | -2.37 | 0.0153
COC(=O)[C@H]1N=C(c2ccc(OCCCO)cc2)O[C@H]1c1ccccc1N=[N+]=[N-] | -0.206 | 0.323 | -0.151 | -0.862 | -1.44 | -0.434 | -0.419 (inactive) | -0.739 | 0.567 | -0.15 (inactive) | 0.249 | -3.93 (inactive) | -0.971 (inactive) | 0.556 (inactive) | 1.43 (inactive) | 0.682 (inactive) | 0.584 (inactive) | -0.711 (inactive) | 0.464 | -0.141
C=C[C@@H](CO)NS(=O)(=O)c1ccc(Br)cc1 | 2.03 | 0.935 | 2.23 | 0.855 | 1.05 | 0.631 | 0.369 (inactive) | 0.133 | 0.993 | 2.35 (inactive) | 1.4 | -2.03 (inactive) | 1.16 (inactive) | -1.37 (inactive) | 0.193 (inactive) | -2.19 (inactive) | 1.43 (inactive) | 1.16 (inactive) | 0.867 | -0.215
COC(=O)[C@H](Cc1ccccc1)N1CC(C)(OC)O[C@@H](Cc2ccccc2)[C@H]1/C=C/C1CC1 (stereo not given in full) | -0.572 | -0.317 | 0.299 | 0.391 | -0.304 | 0.208 | -0.394 (inactive) | 0.28 | -0.521 | 0.379 (inactive) | 0.0905 | -0.968 (inactive) | -0.32 (inactive) | 0.512 (inactive) | -0.532 (inactive) | 0.815 (inactive) | -0.311 (inactive) | 0.215 (inactive) | -0.249 | 0.0583

From PubChem BioAssay
